This is an account of results in PubChem BioAssay AID2023 (NMMLSC, 2009).

SMILES strings stand for the structures. Screen size: about 320,000 compounds; about 1,100 (0.34%) were called active. Many of the other results were omitted from the sample, so actives are more common in it than they were. Values without a mark were called inactive.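 Rule for the calls: active = GFP response vs DMSO above a set limit, about the screen mean plus 3 SD (cut at about 150% in these data); inconclusive = under 70 cell events counted for the yeast strain; inactive = the rest.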

The assay in a line: TOR pathway LAP4-GFP level changes – S. cerevisiae, multiplex flow cytometry, MLPCN library, primary screen (AID 2023). The conditions noted are these: 3 h, at 10 µM, stronger effect = higher value, median GFP as percent of DMSO wells.
For the compound `O=C(Nc1ccon1)c1nc[nH]c1C(=O)NCc1ccccc1`, the GFP response vs DMSO is 94.7%. As to `CCc1noc(C)c1C(=O)Nc1nc2ccc(OC)cc2s1`, the GFP response vs DMSO was 152% (active). As to `COc1ccc(C2(c3ccc(OC)cc3)NC(=O)N(CC(=O)Nc3cc(C)on3)C2=O)cc1`, the GFP response vs DMSO is 92.2%. As to `C[C@H](NC(=O)C1CC(=O)N(c2ccc3c(c2)OCO3)C1)C(=O)NCc1ccco1` (some centres undefined), the GFP response vs DMSO was 94%. The figure for `CCCc1[nH]nc2c1C(c1ccc(Br)s1)C(C#N)=C(N)O2` (centres undefined) is 152% (active). On to `N#C/C(=C\N1CCOCC1)S(=O)(=O)c1ccc(Cl)cc1`, for which the GFP response vs DMSO was 113%. Consider `O=S(=O)(c1ccc2ccccc2c1)N1CCN(S(=O)(=O)N2CCOCC2)CC1`, for which the GFP response vs DMSO is 87%. The figure for `COc1cc(C(=S)N2CCOCC2)cc(OC)c1OC(=O)c1ccc([N+](=O)[O-])cc1[N+](=O)[O-]` is 91.2%; for `Cc1cc(=O)n2nc(N3CCCC(C(=O)NCc4cccc(Cl)c4)C3)sc2n1` (centres undefined) it is 92.2%; for `COc1ccccc1CNC(=O)CNC(=O)c1cn(-c2ccccc2OC)c(=O)c2ccccc12` it is 95.4%. On to `C/C(N)=C(\C#N)C(=O)NCCc1ccccn1`, for which the GFP response vs DMSO is 87.1%. For `CCCn1nc(C(=O)NNC(=O)CSCC(=O)Nc2cc(C)on2)c2ccccc2c1=O`, the GFP response vs DMSO is 91.7%.

Regarding `COC(=O)Cn1cc(/C=C/[N+](=O)[O-])c2ccccc21`, the GFP response vs DMSO is 164% (active). For the compound `Cc1ccc2nsnc2c1NC(=O)c1ccccc1[N+](=O)[O-]`, the GFP response vs DMSO was 93.2%. In the case of `Cc1cc(=O)n2nc(N3CCCC(C(=O)NCc4ccc(Cl)cc4)C3)sc2n1` (centres undefined), the GFP response vs DMSO is 92.3%. Take `CC1CC2=C(CC1/C=N/NC(N)=S)C(C)(C)CCC2` (centres undefined): the GFP response vs DMSO is 154% (active).

As for `O=C(COC(=O)c1cccnc1Cl)NC12CC3CC(CC(C3)C1)C2`, the GFP response vs DMSO was 104%.

For `Cc1nnsc1C(=O)N/N=C/c1ccccc1Cl`, the GFP response vs DMSO is 106%. For `Cc1c(O)c(C)c2c(c1O)C(=O)C[C@@H](c1ccccc1)O2`, the GFP response vs DMSO was 99.7%. `CC(C)Oc1ccc(S(=O)(=O)N2CCOCC2)cc1NC(=O)C1CSC2(C)CCC(=O)N12` (centres undefined): the GFP response vs DMSO is 106%. As to `COc1cc(F)c(C2=CC(=O)CC(C)(C)C2)cc1F`, the GFP response vs DMSO is 118%. For the compound `C#CCOCCOCCOCCNc1nc(N2CCN(C(=O)CCCCCCCCCCNC(=O)[C@H](CCCCN)n3cc(C)nn3)CC2)nc(N2CCN(C(=O)CCCCCCCCCCNC(=O)[C@H](CO)n3cc(CCCSC)nn3)CC2)n1`, the GFP response vs DMSO was 155% (active).

Turning to `COc1ccccc1N1CCN(S(=O)(=O)c2ccc(Cl)cc2)CC1`, the GFP response vs DMSO is 110%.

For the compound `Cc1ccc(-c2nn(-c3ccccc3)cc2C(=O)NC2CCC(O)CC2)cc1` (centres undefined), the GFP response vs DMSO is 94.9%. For `O=c1[nH]c(CSc2ccccc2)nc2c1oc1ccccc12`, the GFP response vs DMSO is 107%.

For `COc1ccccc1NC(=O)C[n+]1ccccc1`, the GFP response vs DMSO was 109%. Turning to `COC(=O)Cc1cnc(NC(=O)CSc2nc(C(C)C)cc(=O)[nH]2)s1`, the GFP response vs DMSO was 114%. For the compound `CCOC(=O)c1ccccc1NC(=S)N1CCC(C(N)=O)CC1`, the GFP response vs DMSO is 111%.

As to `CCCCN1C(=O)c2ccc(C(=O)Nc3ccc(S(=O)(=O)N(C)C)cc3)cc2C1=O`, the GFP response vs DMSO was 93.7%. Turning to `Oc1ccc(Br)cc1C=Nc1ccc2[nH]ncc2c1`, the GFP response vs DMSO was 93.5%.

`CC(C)C(=O)N1CC(=O)Nc2ccc(F)cc2C1c1ccc(F)cc1` (centres undefined): the GFP response vs DMSO was 108%.

`CCC1Sc2ccc(S(=O)(=O)CCC(=O)NCc3cccs3)cc2NC1=O` (centres undefined): the GFP response vs DMSO is 106%. For `CCn1c(=S)[nH]c2cc(S(=O)(=O)N3CCOCC3)ccc21`, the GFP response vs DMSO was 89.3%. The figure for `O=C(C1CCCO1)N1CCN(C(=S)Nc2cccc(Cl)c2)CC1` (centres undefined) is 95.7%.

For `COc1cccc(NC(=O)COc2cccnc2[N+](=O)[O-])c1`, the GFP response vs DMSO is 94.7%. Consider `Oc1c(CN2CCCC2)cc(COCc2ccccc2)c2cccnc12`, for which the GFP response vs DMSO was 105%.

For the compound `O=C(Nc1cc(Cl)cc(Cl)c1)C(NCCCO)c1ccccc1` (centres undefined), the GFP response vs DMSO was 99.3%. The figure for `Cc1cccc(C)c1NC(=O)CN(C)C(=O)CCC(=O)c1ccccc1` is 104%; for `CCc1nnc(SCc2cccc(F)c2)nc1CC` it is 152% (active). Consider `CCn1c(SCC(=O)Nc2ccc(OC)c(OC)c2)nnc1-c1c[nH]c2ccccc12`, for which the GFP response vs DMSO was 98.2%. With `O=C1CCC/C=C\C[C@@H](CC(=O)N(CCO)Cc2ccccc2)C(=O)NCCO1`, the GFP response vs DMSO was 85.9%.

Regarding `O=C(CN1CCCSc2ccccc21)N1CCN(S(=O)(=O)c2cccc(F)c2)CC1`, the GFP response vs DMSO was 110%.

With `CC(CCc1ccc(O)cc1)NCc1ccc(Cl)cc1Cl` (centres undefined), the GFP response vs DMSO is 99.7%. For the compound `CC(C(=O)Nc1ccccc1-c1ccccc1)N1CCOCC1` (centres undefined), the GFP response vs DMSO is 100%.

With `Cc1[nH][nH]c(=O)c1C(c1ccc(-c2ccc(Cl)cc2)o1)c1c(C)[nH][nH]c1=O`, the GFP response vs DMSO was 184% (active). As to `COc1cccc(NC(=O)C2CCCN(c3ncnc4c3nc3n4CCCCC3)C2)c1` (centres undefined), the GFP response vs DMSO was 94.5%. For `CCc1ccccc1NC(=O)c1cc(-c2ccc3c(c2)OCO3)on1`, the GFP response vs DMSO was 93.6%. The figure for `Cc1cc(NC(=O)CN2C(=O)NC(CCc3ccccc3)C2=O)no1` (centres undefined) is 92.5%. As to `Cc1cccc(NC(=O)c2ccc([N+](=O)[O-])o2)c1`, the GFP response vs DMSO is 151% (active). Regarding `Cc1cc(O)c(C(=O)/C=C/c2c(F)c(F)c(F)c(F)c2F)c(=O)o1`, the GFP response vs DMSO is 152% (active). In the case of `CC(C)c1nc(SCC(=O)Nc2cccc(C(=O)O)c2)c2c3c(sc2n1)CCCC3`, the GFP response vs DMSO was 99.7%.

Regarding `CCOCc1c(C(=O)N2CCN(Cc3ccc(Br)s3)CC2)oc2ccccc12`, the GFP response vs DMSO was 102%.

On to `Nc1c(C(=O)c2cccs2)sc2nsc(SCCN3CCCCC3)c12`, for which the GFP response vs DMSO was 203% (active).

Consider `Cc1cccc(NS(=O)(=O)c2ccc(C(=O)NCC(C)(C)N3CCOCC3)cc2)c1C`, for which the GFP response vs DMSO was 103%.

For `COC(=O)c1ccc(/C=C2/C(=O)Oc3ccccc32)cc1`, the GFP response vs DMSO is 93.2%.

For `O=C(NCCS(=O)(=O)c1ccc(Br)cc1)c1ccccc1Cl`, the GFP response vs DMSO is 102%. To `CC(Oc1ccc2ccccc2c1)C(=O)NNC(=S)NC(=O)c1ccco1` (centres undefined) belongs 237% (active).

As for `Cc1ccc(NC(=O)N2CCSc3ccccc32)cc1`, the GFP response vs DMSO was 96.8%.

As to `Oc1ccc(Br)cc1/C=N/Nc1ccccn1`, the GFP response vs DMSO was 287% (active). On to `CC(C)(C)Nc1nc(-c2ccccn2)nc2ccccc12`, for which the GFP response vs DMSO was 90.7%.

`COc1ccc(CN2CN(C3CCCC3)CSC2=S)cc1`: the GFP response vs DMSO was 98.2%. Regarding `CCOc1ccc(NC(=S)NC(=O)/C=C/c2ccc(OC)cc2)c([N+](=O)[O-])c1`, the GFP response vs DMSO is 95.5%. Take `O=C(Nc1ccc(Br)cn1)c1ccc([N+](=O)[O-])o1`: the GFP response vs DMSO was 105%. Turning to `COc1cc(C)c(C(C)C)cc1S(=O)(=O)n1ccnc1`, the GFP response vs DMSO was 89.6%.
